High-throughput results: PubChem, Broad Institute
Rows were chosen to be rich in hits. Some 0.64% of all compounds tested hit in one or more screens of this group.
PDI inh – PDI (human) enzyme inhibition | inhibition, % at 10 µM | 0.052% of 350,000 active | PDI insulin aggregation turbidity, A650, 90 min | P07237 | AID 588391;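 active means mean inhibition across replicates of 30% or more, whatever share of single replicates reach that level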
AI-2 QS mod – modulators of Vibrio harveyi AI-2 quorum sensing system | Vibrio harveyi JMH597 AI-2 luminescence/OD600 ratio, 9 h; active compounds read low; strain lacks LuxN and CqsS sensors; 0 = neutral-control median | activity change, % at 7.5 µM | 0.4% of 300,000 active | AID 2094; in the data active means activity change below about -75%, passing the limit was not always enough;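 further: luminescence divided by OD600 gain over 9 h not by final OD600 alone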
PvdQ inh – blocks Pseudomonas aeruginosa PvdQ acylase activity; purified PvdQ acylase, fluorescence plate reader; inhibition, % at 10 µM; 0.063% of 340,000 active; in the data active means inhibition above about 30%, passing the limit was not always enough;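 further: 0% = vehicle neutral wells and 100% = reference inhibitor wells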
ERp5 block – inhibitors of human ERp5. 0.05% of 350,000 active. AID 651711. ERp5 insulin aggregation, absorbance 650 nm, 90 min. inhibition, % at 9.99 µM. Q15084;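 active means mean replicate inhibition above about 25%, with every replicate also reaching it, limit read from the data, passing the limit was not always enough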
Target sequence (Q15084 whole entry, looked up): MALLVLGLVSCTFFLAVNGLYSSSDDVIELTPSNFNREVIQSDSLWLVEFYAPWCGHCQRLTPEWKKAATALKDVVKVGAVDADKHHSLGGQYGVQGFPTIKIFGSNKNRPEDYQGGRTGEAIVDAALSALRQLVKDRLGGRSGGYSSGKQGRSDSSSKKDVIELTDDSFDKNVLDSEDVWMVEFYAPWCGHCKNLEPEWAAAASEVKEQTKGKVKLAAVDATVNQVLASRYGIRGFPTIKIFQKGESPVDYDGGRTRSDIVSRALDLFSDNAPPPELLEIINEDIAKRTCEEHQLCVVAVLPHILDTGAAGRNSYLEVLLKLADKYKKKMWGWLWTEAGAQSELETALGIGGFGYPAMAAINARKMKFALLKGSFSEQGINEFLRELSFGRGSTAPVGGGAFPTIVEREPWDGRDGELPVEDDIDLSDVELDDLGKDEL
Vif inh – inhibitors of HIV Vif. inhibition, % at 7.49 µM. 0.35% of 340,000 active. AID 602346. HEK293T cells, Vif self-association by quenched fluorescence, imaging, 24 h; in the data active means inhibition above about 50%, passing the limit was not always enough
* marks the source's active call; other numbers are inactive results; nt = no result given.

SMILES | PDI inh | AI-2 QS mod | PvdQ inh | ERp5 block | Vif inh
CC(C)N1CCc2c(sc(NC(=O)c3ccc([N+](=O)[O-])o3)c2C(N)=O)C1 | 2 | -90* | -16 | 11 | -2
CO[C@H]1CN(C)C(=O)c2cc(NC(=O)c3cnccn3)ccc2OC[C@@H](C)N(C)C[C@H]1C | nt | nt | nt | 2 | nt
CCC(=O)N1C[C@H](C)[C@@H](OC)CN(C)C(=O)c2ccc(NC(=O)Nc3cccc(F)c3)cc2OC[C@H]1C | nt | nt | nt | -2 | nt
COc1ccc2c3c([nH]c2c1)[C@H](CO)N(C(=O)C1CC1)CC31CN(C(=O)c2ccncc2)C1 | nt | nt | nt | 11 | nt
COc1cccc(-n2cnnn2)c1 | -5 | -1 | 5 | nt | 21
Cc1noc(C)c1S(=O)(=O)N(C)C[C@@H]1Oc2ccc(NC(=O)Nc3ccc4c(c3)OCO4)cc2CC(=O)N([C@@H](C)CO)C[C@H]1C | nt | nt | nt | 5 | nt
CCN(CC)CCCNc1nc2ccccc2c2[nH]c3ccc(OC)cc3c12 | 60* | nt | -24 | 7 | -24
COC(=O)c1ccccc1NC(=O)Cn1cnc2cc(C)c(C)cc21 | -1 | 11 | 0 | -1 | 71*
CCOc1ccc2nc(NCCNC(=O)Nc3ccccc3)c(C#N)cc2c1 | 0 | 19 | -7 | nt | 57*
O=C1COc2ccc(N3C(=O)C=CC3=O)cc2N1 | nt | -81* | nt | nt | nt
CC(C)CN(C(=O)c1cccc([N+](=O)[O-])c1)c1c(N)n(CC(C)C)c(=O)[nH]c1=O | 8 | -6 | -14 | 4 | 56*
Cn1c(=O)cc(OCCCC(=O)NCc2ccco2)c2ccccc21 | -5 | 7 | 8 | nt | 4
CN(C)S(=O)(=O)c1ccc(NC(=S)NC(=O)C2CCC2)cc1 | -2 | -76* | 6 | 5 | 21
Cc1cc(NC(=O)c2cc([N+](=O)[O-])cc([N+](=O)[O-])c2)no1 | 5 | 58 | nt | 2 | -2
CC(=O)N[C@@H]1CC[C@H](CC(=O)NCC2CCCCC2)O[C@@H]1CO | nt | nt | nt | -1 | nt
COC(=O)c1ccc(OC(=O)c2ccco2)cc1 | 0 | 28 | 81* | nt | 9
CC(=O)N1c2c(cc(Br)cc2S(=O)(=O)N2CCOCC2)CC1C (stereo not given) | 10 | 32 | -3 | nt | 63*
Cc1ccc(C2(C)NC(=O)N(CC(=O)NNC(=O)c3ccoc3C)C2=O)cc1 (stereo not given) | -2 | -41 | -3 | 0 | -7
O=C(CC(F)(F)F)N1C[C@@H]2[C@H](c3ccccc31)[C@@H](CO)N2C(=O)C1CCCC1 | nt | nt | nt | -3 | nt
CCOC(=O)c1cc2occc2n1CC(=O)N1CCOCC1 | -1 | 7 | 1 | nt | 60*
C[C@H](CO)N1C[C@H](C)[C@@H](CN(C)CC2CCCCC2)OCc2cn(nn2)CCCC1=O | nt | nt | nt | -5 | nt
COc1ccc(CCC(=O)Nc2cccc(Cl)c2)cc1 | 6 | -83* | -8 | nt | 19
COC(=O)CN1C(=S)N(c2ccc(OC)cc2)C(=O)/C1=C/c1cccs1 | 9 | -10 | -2 | nt | 21
O=C(Nc1nnc(-c2cccs2)o1)c1cccc(F)c1 | 1 | -85* | 0 | -2 | 13
Cc1ccc2c(c1)Oc1ccc([N+](=O)[O-])cc1C(=O)N2 | 0 | 8 | -5 | -1 | 23
SMILES | PDI inh | AI-2 QS mod | PvdQ inh | ERp5 block | Vif inh
C#CCOCCOCCOCCNc1nc(N2CCN(C(=O)CCCCCCCCCCNC(=O)[C@H]([C@@H](C)CC)n3cc(CCCCN=C(N)N)nn3)CC2)nc(N2CCN(C(=O)CCCCCCCCCCNC(=O)[C@H](CO)n3cc(CCCCCN)nn3)CC2)n1 | 4 | nt | 0 | nt | 21
O=C(C[n+]1cc(Br)cc2ccccc21)c1ccccc1 | -2 | 10 | -12 | 3 | 55*
Cc1cc(C)c2c(CN3CCN(c4ccccc4)CC3)cc(=O)oc2c1 | nt | nt | nt | 2 | nt
COc1ccc(C[C@@H]2OC3(C=CC(=O)C=C3)O[C@H]2Cc2ccc(OC)cc2)cc1 | 67* | nt | -2 | nt | 69*
O=C(C[C@@H]1C[C@@H]2c3cc(NC(=O)C4CCOCC4)ccc3O[C@@H]2[C@H](CO)O1)NC1CCCC1 | nt | nt | nt | -2 | nt
N#Cc1ccc(NC(=O)Nc2ccc(Cl)cc2)cc1 | 2 | -147* | -17 | nt | -3
CC(C)C#Cc1cnc2c(c1)C(=O)N([C@H](C)CO)C[C@H](C)[C@H](CN(C)C(=O)c1cnccn1)O2 | nt | nt | nt | 2 | nt
Cn1ccsc1=NC(=O)c1ccc([N+](=O)[O-])o1 | 15 | -86* | 2 | 4 | -5
Cc1oc2c(cc(NS(=O)(=O)c3ccc(F)cc3)c3ccccc32)c1C(=O)O | 3 | 11 | -6 | 1 | 11
O=C(COC(=O)c1n[nH]c2ccccc12)Nc1ccccc1 | 4 | -66 | -3 | 5 | -1
COC(=O)C[C@H]1C[C@@H]2c3cc(NC(=O)Cc4ccncc4)ccc3O[C@@H]2[C@@H](CO)O1 | nt | nt | nt | 60* | nt
Cc1cc(Cl)n2c(nc3cc(F)c(F)cc32)c1C#N | 0 | -96* | -12 | 1 | 77*
O=C(NC1CCS(=O)(=O)C1)c1cccc(Br)c1 (stereo not given) | 1 | -1 | 41* | -2 | -1
COc1ccc(NC(=O)N(C)C[C@@H]2OCCCC[C@@H](C)Oc3ccc(NC(=O)Nc4ccc(F)cc4)cc3C(=O)N([C@H](C)CO)C[C@H]2C)cc1 | nt | nt | nt | -4 | nt
Cn1c(O)c(/C=C2\C=Nc3ccccc32)sc1=Nc1ccc(C(=O)O)cc1 | 54* | 26 | -9 | -1 | -12
COc1ccc(C(=O)N2C[C@H]3[C@@H](c4ccccc42)[C@H](CO)N3Cc2ccc3c(c2)OCO3)cc1 | nt | nt | nt | 2 | nt
COC(=O)C1=NNC(C(=O)c2ccco2)C1c1ccccc1 (stereo not given) | 3 | 20 | -25 | 0 | 2
O=C(Nc1ccc(OCc2ccccc2)cc1)c1ccccc1 | 3 | 3 | -6 | -8 | -11
C[C@H]1CN([C@@H](C)CO)C(=O)c2cc(C3=CCCC3)cnc2O[C@@H]1CN(C)Cc1ccc(C(=O)O)cc1 | nt | nt | nt | -1 | nt
CCCNC(=O)N(C)C[C@H]1Oc2cc(-c3cncnc3)ccc2S(=O)(=O)N([C@@H](C)CO)C[C@H]1C | nt | nt | nt | 5 | nt
CN(C)CC(=O)N[C@@H]1CC[C@H](CCn2cc(C3CC3)nn2)O[C@H]1CO | nt | nt | nt | -3 | nt
CCOC(=O)N(C)C[C@@H]1OCc2ccccc2-c2ccccc2C(=O)N([C@@H](C)CO)C[C@H]1C | nt | nt | nt | 4 | nt
COc1ccccc1OCCC(=O)OCC(=O)c1c(N)n(C)c(=O)n(C)c1=O | 11 | 10 | 32* | -7 | -7
O=C1COc2ccc(C(=O)COC(=O)Cc3c(F)cccc3Cl)cc2N1 | 3 | nt | 11 | 12 | 2
O=C(NC1CCCC1)C(c1ccccn1)N(C(=O)c1csnn1)c1ccccc1 (stereo not given) | 0 | 3 | -1 | 3 | 15
O=C(NC1CCCC1)[C@@H]1[C@@H](CO)[C@@H]2Cn3c(ccc(-c4cccnc4)c3=O)[C@H]1N2CC1CC1 | nt | nt | nt | 28* | nt
